Laboratory results reported in PubChem BioAssay (NCATS).
Inconclusive results are not listed. Entries that show only a call come without a potency. The source made the active and inactive calls. Calls follow the shape of the dose curve; as a rule, active = well fitted inhibition curve with a large enough effect; inconclusive = small, poorly fitted or top-dose-only effect; inactive = flat fitted curve, though single readings scatter. Where a SMILES comes first, the peptide text is derived from it. Bridges are numbered along the chain shown (N, C = ends). [ ]: non-standard residue; d: D form. The star is where a group is joined. X2 = CC[C@H](C)CCCCC(=O)*; Dab = NCC[C@H](N)C(=O)O

What follows are compounds tested against Voltage-gated inwardly rectifying potassium channel KCNH2 (Homo sapiens) (UniProt Q12809) (assay: qHTS Assay for Small Molecule Inhibitors of the Human hERG Channel Activity (AID 588834;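 also: lower thallium flux fluorescence means stronger hERG block; nearly all actives have a fitted effect of over 50% in size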)). Settings: U2OS BacMam hERG, FluxOR thallium flux fluorescence; series mostly up to 46.1 µM.
Method in brief: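 In hERG-transduced U2OS cells, dye-loaded for 1 hr at room temperature in dark, test compounds incubated 10 min at 37 °C before thallium stimulation. AC50 values derived by Hill modelling of concentration-response.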
Potency is read from the fitted curve at half-maximal effect.

Chain of Voltage-gated inwardly rectifying potassium channel KCNH2 (Homo sapiens) (Q12809 whole entry, looked up): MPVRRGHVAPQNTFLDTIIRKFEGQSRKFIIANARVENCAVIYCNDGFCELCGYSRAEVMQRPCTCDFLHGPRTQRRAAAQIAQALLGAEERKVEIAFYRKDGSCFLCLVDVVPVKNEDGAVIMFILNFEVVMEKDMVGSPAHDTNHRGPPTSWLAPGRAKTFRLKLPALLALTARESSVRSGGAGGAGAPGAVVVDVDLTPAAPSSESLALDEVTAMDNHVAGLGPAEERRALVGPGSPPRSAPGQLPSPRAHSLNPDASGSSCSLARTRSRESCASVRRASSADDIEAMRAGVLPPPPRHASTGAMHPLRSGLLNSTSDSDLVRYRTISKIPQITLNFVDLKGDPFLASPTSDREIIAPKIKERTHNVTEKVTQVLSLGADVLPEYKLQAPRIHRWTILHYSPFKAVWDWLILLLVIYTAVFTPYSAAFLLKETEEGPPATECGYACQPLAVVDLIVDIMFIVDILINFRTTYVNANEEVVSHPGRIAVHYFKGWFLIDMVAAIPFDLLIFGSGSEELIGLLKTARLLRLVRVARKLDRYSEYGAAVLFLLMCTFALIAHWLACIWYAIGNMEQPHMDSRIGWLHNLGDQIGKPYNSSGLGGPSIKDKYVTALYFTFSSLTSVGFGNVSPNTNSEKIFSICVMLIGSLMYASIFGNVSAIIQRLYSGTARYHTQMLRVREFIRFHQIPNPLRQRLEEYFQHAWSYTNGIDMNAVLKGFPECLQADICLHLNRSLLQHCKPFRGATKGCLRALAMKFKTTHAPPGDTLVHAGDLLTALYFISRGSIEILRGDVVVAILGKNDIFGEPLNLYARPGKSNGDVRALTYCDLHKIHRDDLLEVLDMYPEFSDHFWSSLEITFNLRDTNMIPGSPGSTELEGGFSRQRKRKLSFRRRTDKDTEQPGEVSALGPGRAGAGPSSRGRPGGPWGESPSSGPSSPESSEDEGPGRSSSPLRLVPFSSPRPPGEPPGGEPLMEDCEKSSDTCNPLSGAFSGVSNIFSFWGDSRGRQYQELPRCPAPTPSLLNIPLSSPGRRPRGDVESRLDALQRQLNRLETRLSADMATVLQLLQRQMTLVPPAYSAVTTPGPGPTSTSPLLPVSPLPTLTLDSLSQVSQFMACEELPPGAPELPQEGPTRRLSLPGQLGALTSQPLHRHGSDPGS

Row | Compound | Potency
1 | CO[C@H]1C[C@H](O[C@H]2[C@H](C)[C@@H](O[C@@H]3O[C@H](C)C[C@H](N(C)C)[C@H]3O)[C@@H](C)C[C@]3(CO3)C(=O)[C@H](C)[C@@H](O)[C@@H](C)[C@@H](C)OC(=O)[C@@H]2C)O[C@@H](C)[C@@H]1O | inactive
2 | CC(C)OC(=O)Nc1ccc2nc(-c3cscn3)[nH]c2c1 | inactive
3 | CN1CCc2c(c3ccccc3n2Cc2ccccc2)C1 | 5.01 µM (active)
4 | CC(CCc1ccc(O)cc1)NCC(O)c1ccc(O)cc1 (stereo not drawn) | 1.78 µM (active)
5 | C=C1c2c(Cl)ccc(O)c2C(O)=C2C(=O)[C@]3(O)C(O)=C(C(N)=O)C(=O)[C@@H](N(C)C)[C@@H]3[C@@H](O)[C@H]12 | inactive
6 | O=C(O)Cc1cc(I)c(Oc2ccc(O)c(I)c2)c(I)c1 | inactive
7 | C[C@@H]1NC(=O)[C@@H](N)CNC(=O)[C@H](C2CCNC(N)=N2)NC(=O)/C(=C/NC(N)=O)NC(=O)[C@H](CNC(=O)C[C@@H](N)CCCN)NC1=O (stereo partly drawn) | inactive
8 | CCCCCCCCCCCCCCCCCCCCCC(=O)Nc1ccn([C@@H]2O[C@H](CO)[C@@H](O)[C@@H]2O)c(=O)n1 | inactive
9 | Nc1nc(NC2CC2)c2ncn([C@@H]3C=C[C@@H](CO)C3)c2n1 | inactive
10 | CC(C)(C)c1ccc(CN2CCN(C(c3ccccc3)c3ccc(Cl)cc3)CC2)cc1 (stereo not drawn) | 2.82 µM (active)
11 | CC(C)CCCC(C)NC(C)C (stereo not drawn) | inactive
12 | NC(=O)CC[C@@H]1NC(=O)[C@H](Cc2ccccc2)NC(=O)[C@H](Cc2ccc(O)cc2)NC(=O)[C@@H](N)CSSC[C@@H](C(=O)N2CCC[C@H]2C(=O)N[C@@H](CCCN=C(N)N)C(=O)NCC(N)=O)NC(=O)[C@H](CC(N)=O)NC1=O | inactive
13 | NC[C@H]1O[C@H](O[C@H]2[C@H](O)[C@@H](O[C@H]3O[C@H](CO)[C@@H](O)[C@H](N)[C@H]3O)[C@H](N)C[C@@H]2N)[C@H](N)C[C@@H]1O | inactive
14 | CC(C)=CCC/C(C)=C/CC/C(C)=C/CC/C(C)=C/CC1=C(C)C(=O)c2ccccc2C1=O | inactive
15 | CCOc1cc(-c2nccc3cc(OC)c(OC)cc23)cc(OCC)c1OCC | inactive
16 | C=CC[N+]1([C@H]2C[C@H]3[C@@H]4CC[C@H]5C[C@H](O)[C@@H](N6CCOCC6)C[C@]5(C)[C@H]4CC[C@]3(C)[C@H]2OC(C)=O)CCCC1 | inactive
17 | N#Cc1ccc2c(c1)N(CCCN1CCC(O)CC1)c1ccccc1S2 | 14.1 µM (active)
18 | CC(=O)Oc1cccc2c1C(=O)c1c(OC(C)=O)cc(C(=O)O)cc1C2=O | inactive
19 | CC(=O)Oc1cc(C(F)(F)F)ccc1C(=O)O | inactive

Row | Compound | Potency
20 | CC(=O)O[C@@H]1CC2CCC1(C)C2(C)C (stereo partly drawn) | inactive
21 | NC[C@@H]1CC[C@@H](N)[C@@H](O[C@H]2[C@H](O)[C@@H](O[C@H]3O[C@H](CO)[C@@H](O)[C@H](N)[C@H]3O)[C@H](N)C[C@@H]2N)O1 | inactive
22 | O=[N+]([O-])O[C@@H]1CO[C@H]2[C@@H]1OC[C@@H]2O | inactive
23 | CC1(C)S[C@@H]2[C@H](N3C(=O)C(c4ccccc4)NC3(C)C)C(=O)N2[C@H]1C(=O)O (stereo partly drawn) | inactive
24 | Cn1c(=O)c2c(ncn2CCOC(=O)C(C)(C)Oc2ccc(Cl)cc2)n(C)c1=O | inactive
25 | CCCc1ccc(C(=O)O)cc1 | inactive
26 | CC(=O)OCC1=C(C(=O)O)N2C(=O)[C@@H](NC(=O)Cc3ccccc3)[C@H]2SC1 | inactive
27 | CCCCC(CC)CCC(CC(C)C)OS(=O)(=O)O (stereo not drawn) | inactive
28 | CC[C@H](C)CCCCC(=O)N[C@@H](CCN)C(=O)N[C@H](C(=O)N[C@@H](CCN)C(=O)N[C@H]1CCNC(=O)[C@@H]([C@H](C)O)NC(=O)[C@H](CCN)NC(=O)[C@H](CCN)NC(=O)[C@H](CC(C)C)NC(=O)[C@@H](CC(C)C)NC(=O)[C@H](CCN)NC1=O)[C@@H](C)O (X2-[Dab]T[Dab][Dab][Dab][dL]L[Dab][Dab][dT]; lactam 4-C) | inactive
29 | O[C@@H]([C@H](O)[C@H](O)CBr)[C@H](O)CBr | inactive
30 | COC(=O)[C@@H](N)CS | inactive
31 | CC(C)C[C@H](NC(=O)[C@@H](Cc1c[nH]c2ccccc12)NC(=O)[C@H](Cc1ccc(O)cc1)NC(=O)[C@H](CO)NC(=O)[C@H](Cc1c[nH]c2ccccc12)NC(=O)[C@H](Cc1cnc[nH]1)NC(=O)[C@@H]1CCC(=O)N1)C(=O)N[C@@H](CCCN=C(N)N)C(=O)N1CCC[C@@H]1C(=O)NCC(N)=O | inactive
32 | Nc1nc2c(c(=O)[nH]1)N(C=O)C(CNc1ccc(C(=O)N[C@@H](CCC(=O)O)C(=O)O)cc1)CN2 (stereo partly drawn) | inactive
33 | NCC[C@H](O)C(=O)N[C@@H]1C[C@H](N)[C@@H](O[C@H]2O[C@H](CN)CC[C@H]2N)[C@H](O)[C@H]1O[C@H]1O[C@H](CO)[C@@H](O)[C@H](N)[C@H]1O | inactive
34 | C=C1CC[C@H](O)CC1=C/C=C1\CCC[C@]2(C)[C@@H]([C@H](C)CC[C@@H](O)C(C)(C)O)CC[C@@H]12 | inactive
35 | FC(F)(F)C(F)(F)C(F)(F)C(F)(F)C(F)(F)C(F)(F)F | inactive
36 | C[Se]CC[C@H](N)C(=O)O | inactive
37 | CCCC(=O)Nc1c(I)cc(I)c(CC(CC)C(=O)O)c1I (stereo not drawn) | inactive
38 | CN(C)CCC(O)(c1ccccc1)c1ccccc1Cl (stereo not drawn) | 3.16 µM (active)
